TDP1 cell CPT = growth inhibition of DT40 Tdp1-/-;hTDP1 cells with camptothecin (screen for TDP1 inhibitors). chicken DT40 Tdp1-/-;hTDP1 cells + 20 nM CPT, ATP luminescence, 48 h. Potency, µM (titrated, usually from 46.2 µM), hits mostly inhibitors. hit rate 12% among 420,000; note: nearly all actives have a fitted effect of over 55% in size
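Chicken DT40 Tdp1-/- cells complemented with human TDP1, 400 cells/well, exposed to compounds plus 20 nM camptothecin for at least 48 h at 37 C; viability read as ATP content by CellTiter-Glo luminescence.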
Gal4-VP16 FLuc = inhibits Gal4-VP16 luciferase reporter, ROR gamma counter-screen | Drosophila S2 Gal4-VP16 UAS-luciferase, luminescence, 20 h | Potency, µM (highest dose often 53.6 µM), hits mostly inhibitors | hit rate 3.5% among 310,000 | AID 2546;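 note: Gal4-VP16 expression switched on by copper sulfate through the metallothionein promoter; nearly all actives have a fitted effect of over 50% in size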
12-LOX inh = ALOX12 (human) lipoxygenase inhibition. purified 12hLO, xylenol orange hydroperoxide absorbance. Potency, µM (highest dose often 108 µM), actives largely listed as inhibitors. hit rate 1.1% among 580,000. AID 1671190
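Purified human 12hLO (150 nM final) in 25 mM Hepes, 0.01% Triton X-100, pH 7.0 was preincubated 15 min at room temperature with compound. Then 40 uM arachidonic acid was added, 30 min. Hydroperoxide was read by Fe-XO absorbance ratio 573/405 nm.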
TDP1 cell noCPT = qHTS for Inhibitors of human tyrosyl-DNA phosphodiesterase 1 (TDP1): qHTS in cells in absence of CPT; DT40 Tdp1-/- hTDP1 cells, no CPT, ATP luminescence, 48 h; Potency, µM (highest dose often 46.2 µM), actives largely listed as inhibitors; hit rate 15% among 420,000; note: nearly all actives have a fitted effect of over 55% in size
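Luminescent ATP content (CellTiter-Glo) served as the growth readout. Knockout chicken DT40 cells expressing human TDP1 were exposed to compounds without camptothecin for a minimum 48 hr at 37 °C.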
ELG1 repair inh = inhibitors of ELG1-dependent DNA repair in HEK293T cells. HEK293T ELG1-luciferase reporter, luminescence, 16 h; DNA damage induced by 5-fluorouridine. hit rate 2.3% among 330,000. Potency, µM (series often up to 46.1 µM), actives largely listed as inhibitors; note: nearly all actives have a fitted effect of over 55% in size
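Quantitative HTS, concentration-response format. 2,000 cells/well co-treated with 5-fluorouridine and compound, 16 hr in 5% CO2 at 37 °C; ONE-Glo luminescence read after 30 min.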
RORgamma inh = inhibitors of mouse ROR gamma transcriptional activity; hit rate 5.4% among 310,000; Drosophila S2 Gal4-RORgamma UAS-luciferase reporter, 20 h; P51450; Potency, µM (top dose mostly 53.6 µM), actives largely listed as inhibitors; note: nearly all actives have a fitted effect of over 60% in size
Target sequence (P51450 whole entry, looked up, the tested form may be a part): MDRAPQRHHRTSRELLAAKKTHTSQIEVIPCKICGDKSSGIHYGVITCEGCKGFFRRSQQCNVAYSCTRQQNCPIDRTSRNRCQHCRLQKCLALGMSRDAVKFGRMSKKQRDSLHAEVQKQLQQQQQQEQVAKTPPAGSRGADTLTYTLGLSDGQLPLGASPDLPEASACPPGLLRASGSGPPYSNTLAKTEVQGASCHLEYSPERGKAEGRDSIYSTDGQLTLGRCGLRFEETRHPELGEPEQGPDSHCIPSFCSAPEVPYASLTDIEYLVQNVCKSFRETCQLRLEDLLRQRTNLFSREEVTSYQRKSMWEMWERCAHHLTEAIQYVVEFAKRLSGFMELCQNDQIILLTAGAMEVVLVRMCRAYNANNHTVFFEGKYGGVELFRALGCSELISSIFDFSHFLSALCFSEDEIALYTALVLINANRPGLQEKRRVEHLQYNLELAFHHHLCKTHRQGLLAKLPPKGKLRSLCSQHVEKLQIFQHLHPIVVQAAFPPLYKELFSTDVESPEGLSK
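A Gal4/UAS one-hybrid system in insect cells: metallothionein-promoter Gal4–ROR gamma fusion plus Photinus luciferase reporter. Copper sulfate 700 uM final, 20 hr ambient incubation, luminescent detection after 10 min with reagent.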
Hits are given with their value; i = inactive; ? = inconclusive; nt = no result given. In the library only some 15% were active in any assay of this set; here they are far more common. Calls come from the whole dose curve; as a rule, active = well fitted curve in the direction sought with a large enough effect; inconclusive = small, poorly fitted or top-dose-only effect, or another doubt; inactive = no such curve, though single readings can be large; an effect the other way counts as inactive or inconclusive.

SMILES	TDP1 cell CPT	Gal4-VP16 FLuc	12-LOX inh	TDP1 cell noCPT	ELG1 repair inh	RORgamma inh
CCn1c2c(c3cc(Cl)ccc31)CCCC2=O	i	i	i	i	i	?
COc1cccc(CNC(=O)Cn2ccn3nc(-c4ccccc4)c(CO)c3c2=O)c1	nt	nt	i	nt	nt	nt
COc1ccc(C(=O)N2CCC3(CC2)NC(=O)N(c2ccccc2Cl)N3)cc1	nt	nt	2.2µM	nt	nt	nt
C=C[C@@H]1c2c(F)cccc2N(S(=O)(=O)c2ccc(C)cc2)[C@H](c2ccc(OC(C)=O)cc2)C1(C#N)C#N	?	nt	i	21µM	?	nt
CC1=NOC(=O)/C1=C/c1ccc(-c2ccc(Cl)cc2)o1	nt	?	nt	nt	i	?
CC(C)(CNC(=O)c1cc([N+](=O)[O-])ccc1N1CCC(Cc2ccccc2)CC1)N1CCOCC1	?	nt	i	?	21µM	nt
CCN(CC)S(=O)(=O)c1ccc(N2CCCC2)c(NC(=O)c2ccc(OC)cc2OC)c1	18µM	i	i	16µM	?	i
CCC(CC)C(=O)Nc1ccc(C)c(C)c1	nt	nt	i	nt	nt	nt
O=C(Nc1cccnc1)C1Cc2c(-c3ccco3)ccnc2O1 (configuration not stated)	i	nt	i	?	nt	nt
COc1ccc(C(C(=O)NC2CCCCC2)N(Cc2cccs2)C(=O)Cc2c[nH]c3ccccc23)cc1 (configuration not stated)	4.6µM	i	i	18µM	?	i
COc1ccc(CN2C[C@@H](CO)O[C@@H](n3cnc4c(NCc5cc(OC)c(OC)c(OC)c5)ncnc43)C2)cc1	?	nt	i	?	nt	nt
COc1ccc(OC)c(NC(=O)c2ccc3c(c2)OCO3)c1	i	i	i	i	?	?
Cc1ccc(NC(=O)c2ncoc2-c2cccs2)cc1F	nt	nt	i	nt	nt	nt
Cc1ccc(F)cc1NC(=O)c1ccn(Cn2nnc(-c3ccccc3)n2)n1	nt	nt	i	nt	nt	nt
COc1cc2c(O)c3c(c(-c4ccc5c(c4)OCO5)c2cc1OC)C(=O)OC3	1.84µM	i	?	3.26µM	?	?
O=C(Nc1c(C(=O)N2CCN(c3ccccc3)CC2)oc2ccccc12)c1ccco1	?	nt	i	?	nt	nt
CCOC(=O)c1ccc(NC(=O)CC2C(=O)N(c3ccc(C)cc3)C(=O)N2C2CCCC2)cc1 (configuration not stated)	?	nt	i	20.6µM	nt	nt
Cc1c(C(=O)N2CCN(c3ccccc3)CC2)oc2c(F)cccc12	?	i	i	?	i	i
N#Cc1cccc(C(=O)Nc2ccc([C@H]3OCC(=O)N(Cc4ccc(F)cc4)[C@@H]3CO)cc2)c1	nt	nt	i	nt	nt	nt
COc1cccc(CN2C[C@@H]3C(=O)N(Cc4ccc5c(c4)OCO5)C(=O)[C@@H]3C2)c1OC	nt	nt	i	nt	nt	nt
COc1cc(/C=N/NC(=S)NCCN2CCOCC2)cc(OC)c1O	i	?	i	i	i	?
O=C(N/N=C\c1ccc(CNS(=O)(=O)c2ccc(Cl)cc2)o1)C(=O)Nc1ccc(Oc2ccccc2)cc1	2.9µM	13µM	i	6.5µM	i	13µM
COc1cc2c(-c3ccc4cc[nH]c4c3)c(-c3ccc(C#N)cc3)oc(=O)c2cc1OC	5.8µM	nt	i	9.2µM	i	nt
O=C1C=C(c2cccc(O)c2)CCC1	i	nt	i	i	nt	nt
c1ccc2nc(SCc3cn4ccccc4n3)cnc2c1	?	?	i	?	?	?
SMILES	TDP1 cell CPT	Gal4-VP16 FLuc	12-LOX inh	TDP1 cell noCPT	ELG1 repair inh	RORgamma inh
C=CCn1c(=N)n(CC(=O)c2ccccc2)c2ccccc21	?	?	i	?	i	i
O=C(NNC(=O)C(c1ccccc1)c1ccccc1)c1ccccn1	2.9µM	?	i	2.3µM	i	5.6µM
CCN1CCN(c2ccc(Cl)cc2NC(=O)c2ccc(-n3nc(C)cc3C)cc2)CC1	21µM	nt	i	?	15µM	nt
CCCCN(C)CCNC(=O)CCn1nc(-c2ccc(Cl)cc2)ccc1=O	i	i	i	i	i	i
CCc1ccc(NC(=O)CNCc2ccc(OC)c(OC)c2)cc1	i	i	i	?	i	i
CC(=O)NC(C(=O)c1ccccc1)C(=O)c1ccccc1	i	i	i	i	i	i

Screens deposited in PubChem by National Center for Advancing Translational Sciences (NCATS).
